Out of some 360,000 compounds screened, about 7,500 (2.1%) were called active. Roughly 20% stayed inconclusive and do not appear here. Calls come from the whole dose curve; as a rule, active = well fitted inhibition curve with a large enough effect; inconclusive = small, poorly fitted or top-dose-only effect, or effect the other way; inactive = flat fitted curve, though single readings scatter. What follows is part of a selection rich in actives, with near analogues and random picks from the rest.
% is set by controls: 0 for no effect and ±100 for the full control effect; potency is the fitted concentration of half-maximal effect.

This assay can be described thus: Nrf2 qHTS screen for inhibitors. Note: nearly all actives have a fitted effect of over 60% in size. To be noted: A549 ARE-Fluc reporter, luciferase luminescence, 18-24 h; series mostly up to 46 µM; activity change, negative = inhibition: at the top concentration. The text has this:
NIH Molecular Libraries Probe Production Network [MLPCN]
NIH Chemical Genomics Center [NCGC]
Assay Provider: Shyam Biswal, Johns Hopkins University
Nrf2 is a transcription factor that maintains cellular redox homoestasis and protects cells from xenobiotics. Nrf2 binds to the antioxidant response element (ARE) to induce gene expression of a broad spectrum of genes that encode for antioxidants. […] Finding a small molecule that act as an inhibitor of Nrf2 function would represent a novel therapeutic target that could lead to improvement in survival of patients undergoing chemo- and/or radio- therapy.
This is the Nrf2 activity measured in the luminescent read.
1. Shibata, T., et al., Genetic Alteration of Keap1 Confers Constitutive Nrf2 Activation and Resistance to Chemotherapy in Gallbladder Cancer. Gastroenterology, 2008.
2. Sjoblom, T., et al., The consensus coding sequences of human breast and colorectal cancers. Science, 2006. 314(5797): p. 268-74.
NCGC Assay Protocol Summary:
A concentration-response assay was performed with A549 ARE_Fluc cells which are suspended in 5% FBS OPTI-MEM. Five uL were dispensed into 1536-well white TC-treated plate using the Kalypsys dispenser to achieve a density of 5000 cells/well in all columns except column 1. The plate is incubated at 37deg C at 5% CO2 for 2 hours before 23 nL of compounds are added with the Kalypsys pin tool equipped with a 1,536-pin array containing 10-nL slotted pins (FP1S10, 0.457-mm diameter, 50.8 mm long; V&P Scientific). The control compounds Budesonide and Staurosporine are both added at a concentration of 2mM and Budesonide is also added as a 1:10 titration, starting at 200uM, to achieve dose-response. After an 18-24 hour incubation at 37deg C at 5% CO2, 5ul of medium is added to column 1. Afterwards 1ul of 5x of CellTiter-Fluor (Promega) is added to every well. The plate is then incubated at 37deg C at 5% CO2 for 30 minutes before they are read on the ViewLux (Perkin Elmer) for a fluorescent read Ex=405(10)/Em=525(10) for a 3 second exposure, 2x binning, and high gain. Then 3 uL of 3x BugLite is dispensed into all wells and the plate is incubated at ambient room temperature for 15 minutes. Afterwards another ViewLux read is performed using the clear filter to get a luminescent read with the settings of 40 second exposure, 2x binning, and high gain. Cytotoxicity is assessed through the first fluorescent read and then biochemical activity against Nrf2 is measured in the luminescent read.
A general note: qHTS replaces the single test concentration by a dilution series.
As for `COc1ccc(Br)cc1/C=N/Nc1ccc(S(=O)(=O)Nc2ccccc2C(=O)O)cc1[N+](=O)[O-]`, the “activity change, negative = inhibition” value was -5.1% (inactive).
`OCCCNc1nc(-c2ccccc2)c2cc(Cl)ccc2n1`: the “activity change, negative = inhibition” value was -5.54% (inactive).
Take `CCCCCCCCNS(=O)(=O)CCNC1CCCCC1`: the “activity change, negative = inhibition” value is 17.5% (inactive).
Consider `Cc1cccc(N2CCN(c3ccc(NC(=O)/C=C\C(=O)O)cc3)CC2)c1`, for which the “activity change, negative = inhibition” value is -4.07% (inactive).
Regarding `COc1ccc(S(=O)(=O)N(C)C[C@H]2Oc3c(NC(=O)Nc4ccc5c(c4)OCO5)cccc3C(=O)N([C@H](C)CO)C[C@@H]2C)cc1`, the “activity change, negative = inhibition” value was -10.5% (inactive).
Consider `COc1ccc(N=C2C=CC(=O)O2)cc1`, for which the “activity change, negative = inhibition” value is 2.45% (inactive).
On to `COc1ccc(CNC(=O)CCc2c(C)nn(-c3ccc(N4CCCC4)nn3)c2C)cc1`, for which the “activity change, negative = inhibition” value is 11.6% (inactive).
Still for that read-out and setting: with `Cc1cc2nnc(SCC(=O)N3CCN(c4ccccc4)CC3)n2c(N)n1` the figure was 10.4% (inactive); with `O=C(Nc1cccc(S(=O)(=O)N2CCOCC2)c1)C12CC3CC(CC(C3)C1)C2`, 1.01% (inactive); with `O=C1CCCC2=C1[C@@]1(CCC(c3ccccc3)C1)N=C(Nc1nc3ccccc3o1)N2` (some centres undefined), -25.3% (inactive).
Take `CN(Cc1cccnc1)C(=O)c1cc(COc2ccc3ncccc3c2)on1`: the Potency is 4.61 µM (active).
With `COc1ccccc1-c1cc2nc(C)c(CCC(=O)O)c(C)n2n1`, the Potency was 3.66 µM (active).
For `O=C(O)C1CCCN(S(=O)(=O)c2cccc3cccnc23)C1` (centres undefined), the “activity change, negative = inhibition” value is -8.34% (inactive).
As for `CCOC(=O)c1cnc(SCC(=O)NCc2ccco2)nc1N`, the “activity change, negative = inhibition” value is -21.5% (inactive).
For `CC(=O)c1cccc(NC(=O)c2cc(C)nn2-c2ccccc2)c1`, the “activity change, negative = inhibition” value was 10.8% (inactive).
For the compound `COc1ccc2cc(C3=CC(=O)C[C@H](c4ccc5c(c4)OCO5)C3)ccc2c1`, the “activity change, negative = inhibition” value was -11.8% (inactive).
With `CC(=O)c1cccc(NC(=O)c2nc(-c3ccccc3)n(-c3cccc(C)c3)n2)c1`, the Potency is 18.4 µM (active).
For `O=C(O)/C=C\C(=O)Nc1ccc(OCc2ccccc2)cc1`, the “activity change, negative = inhibition” value is 18.1% (inactive).
Still for that read-out and setting: for `Cc1ccc(Cl)cc1NC(=O)c1ccccn1` the value was 25.8% (inactive); for `COc1ccc(CNC(=O)COC(=O)c2ccc(C)c(S(=O)(=O)N3CCOCC3)c2)cc1OC`, -8.32% (inactive); for `CNC(=S)N1CCN(c2ccccn2)CC1`, -6.46% (inactive).
Regarding `Cc1oc(-c2ccccc2)nc1Cn1c(SCc2cccc(C(F)(F)F)c2)nc2cccnc21`, the Potency was 25.9 µM (active).
Consider `O=C(Cc1ccccc1)Nc1cccc(NC(=O)c2ccccc2)c1`, for which the Potency was 25.9 µM (active).
Consider `CC1(C)C(=O)CCC2(C)C1=CCC1C2C(=O)CC2(C)C1CCC2(O)C(=O)CO` (centres undefined), for which the “activity change, negative = inhibition” value is 5.06% (inactive).
The same measure, in the same setting: with `CCn1cc(C(=O)NCc2ccc(C)cc2)c(=O)c2cc(S(=O)(=O)N3CCc4ccccc4C3)ccc21` the figure was 5.14% (inactive).
The same measure, in the same setting: for `C#CCOCCOCCOCCNc1nc(N2CCN(C(=O)Cn3cc(CCO)nn3)CC2)nc(N2CCN(C(=O)[C@H](CCCCN)n3cc(CCCC)nn3)CC2)n1` the value was 6.59% (inactive).
On to `N/C(=N\OC(=O)Nc1ccc(Cl)c(Cl)c1)c1ncc(C(F)(F)F)cc1Cl`, for which the “activity change, negative = inhibition” value is -7.11% (inactive).
For `CCCCn1nc(C(=O)Nc2cccc(C(=O)NC3CC3)c2)c2ccccc2c1=O`, the “activity change, negative = inhibition” value was -23.9% (inactive).
For `CCCN(CC(=O)Nc1ccccc1C)C(=O)c1cc(=O)[nH]c2ccccc12`, the “activity change, negative = inhibition” value was 11.2% (inactive).
In the case of `Cc1ccc(C)n1NC(=O)c1ccc([N+](=O)[O-])cc1`, the “activity change, negative = inhibition” value is -6.57% (inactive).
As for `O=C(NCCS(=O)(=O)NCc1ccc(F)cc1)c1ccccc1`, the “activity change, negative = inhibition” value was 3.15% (inactive).
In the case of `CC1=C(c2ccc(C)c(C)c2)S(=O)(=O)NC1=NCc1ccccc1Cl`, the Potency was 23.1 µM (active).
Regarding `COc1ccc(C(=O)COC(=O)CN2C(=O)C3CC=CCC3C2=O)c(OC)c1` (centres undefined), the “activity change, negative = inhibition” value is 1.38% (inactive).
On to `CCN1CCc2nc3sc(C(=O)Nc4ccccc4OC(F)(F)F)c(N)c3cc2C1`, for which the Potency result was “inactive”.
On to `CC(C)(C)NC(=O)NC(=O)COC(=O)Cc1c(F)cccc1Cl`, for which the “activity change, negative = inhibition” value is -0.296% (inactive).
As for `CCCCN(CC)CCCNC(=O)CS(=O)(=O)Cc1nc(-c2cccc(OC)c2)oc1C`, the “activity change, negative = inhibition” value is 15.6% (inactive).
Turning to `C/C(=N\NC(=O)Cc1ccc(F)cc1)c1ccc(F)cc1`, the “activity change, negative = inhibition” value is -2.05% (inactive).
On to `Cc1ccc(NC(=O)CN2C(=O)CC(C)Sc3ccccc32)c(C)c1` (centres undefined), for which the “activity change, negative = inhibition” value was -11.2% (inactive).
Consider `O=C(C1CCCN(S(=O)(=O)c2cccc3nonc23)C1)N1CCN(c2ccccc2F)CC1` (centres undefined), for which the “activity change, negative = inhibition” value was -25% (inactive).
As for `CCCOC(=O)c1[nH]c2c(c1C)C(=O)CC(c1cccs1)C2` (centres undefined), the “activity change, negative = inhibition” value was 2.43% (inactive).
Consider `O=C(Nc1ccc(Cl)cc1)c1cccc(OC(=S)N2CCOCC2)c1`, for which the Potency is 23.1 µM (active).
As for `O=C(Nc1ccc(S(=O)(=O)NCC2CCCO2)cc1)c1ccc(F)cc1` (centres undefined), the Potency was 11.6 µM (active).
Take `Cc1cccc(S(=O)(=O)c2cn(Cc3ccccc3)c3cc(N4CCOCC4)c(F)cc3c2=O)c1`: the “activity change, negative = inhibition” value is -18.8% (inactive).
Still for that read-out and setting: with `O=C(CC1Sc2ccccc2NC1=O)NNc1ccc(Cl)c(Cl)c1` (centres undefined) the figure was -2.12% (inactive); with `Cc1ccc(C)c(N2CCN(C(=O)Cn3ncc4c(=O)oc5ccc(C)cc5c43)CC2)c1`, -1.2% (inactive).
`CC1C=CCC2C(=O)N(c3cccc(C(=O)N4CCCCCC4)c3)C(=O)C12` (centres undefined): the “activity change, negative = inhibition” value is 10.5% (inactive).
For the compound `O=S1(=O)N=C(Oc2cccc(Br)c2)c2ccccc21`, the “activity change, negative = inhibition” value was -1.46% (inactive).
`CC(C)NC(=O)C1CCC(Cn2c(=O)c3sccc3n(Cc3ccc(F)cc3)c2=O)CC1` (centres undefined): the “activity change, negative = inhibition” value is 13.5% (inactive).
Still for that read-out and setting: for `O=C1CC(c2ccccc2)=NN1c1ccc([N+](=O)[O-])cc1` the value was -13.5% (inactive).

The record behind these values is PubChem BioAssay AID504444 (National Center for Advancing Translational Sciences (NCATS), 2011).
